Drawing on the supplement of paper PMC10849652, this text covers log2 fold change for 14 targets.

Assay in all cases: log2 fold change, soluble protein after heating vs DMSO (PISA); higher = thermal stabilisation; K562 lysate, 10 uM; active = over 0.2 and 3.5 SD of the protein, either way, in both replicates (recomputed)
Compound in test [1]: CS(=O)(=O)CCNCc1ccc(-c2ccc3ncnc(Nc4ccc(OCc5cccc(F)c5)c(Cl)c4)c3c2)o1 [lapatinib]
In short, it runs like this: (§1)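 Quantification was by TMTpro 16plex LC-MS/MS with equalised channel sums, applied to the supernatant after 21,000xg for 90 min. Samples were crude K562 extract at 1 mg/mL protein in PBS pH 7.4 with 1 mM MgCl2, treated with 10 μM compound for 30 min, heated for 3 min across 48°C-58°C, pooled and brought to 0.5% NP-40 at 4°C. Values are log-two fold changes in thermal stability relative to solvent controls, from duplicates.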

Compound in test [2]: CS(=O)(=O)N1CCN(Cc2cc3nc(-c4cccc5[nH]ncc45)nc(N4CCOCC4)c3s2)CC1 [pictilisib]
In short, it runs like this: as §1

Compound in test [3]: C[C@@H](Oc1cc(-c2cnn(C3CCNCC3)c2)cnc1N)c1c(Cl)ccc(F)c1Cl [crizotinib]
In short, it runs like this:
as §1

Compound in test [4]: C[C@H](C1=CC=C(C=C1)C(=O)NC2=C3C=CNC3=NC=C2)N
The gist of the method:
as §1

Compound in test [5]: C[C@H](Nc1ncnc2nc[nH]c12)c1cc2cccc(Cl)c2c(=O)n1-c1ccccc1 [duvelisib]
The gist of the method:
as §1

Compound in test [6]: Cc1cc(Nc2cc(CN3CCOCC3)c3nc(C)c(Cc4ccc(Cl)cc4F)n3n2)n[nH]1 [gandotinib]
In short, it runs like this:
as §1

Compound in test [7]: Cc1cc(Nc2cc(N3CCN(C)CC3)nc(Sc3ccc(NC(=O)C4CC4)cc3)n2)n[nH]1 [tozasertib]
The gist of the method: as §1

Compound in test [8]: Cc1ccc(-n2nc(C(C)(C)C)cc2NC(=O)Nc2ccc(OCCN3CCOCC3)c3ccccc23)cc1 [doramapimod]
The gist of the method:
as §1

Compound in test [9]: Cc1ccc(NC(=O)c2ccc(CN3CC[C@H](N(C)C)C3)c(C(F)(F)F)c2)cc1Nc1nccc(-c2cncnc2)n1 [bafetinib]
In short, it runs like this:
as §1

Compound in test [10]: Cc1cccc(CC(=O)N2CCc3c2ccc(-c2cn(C)c4ncnc(N)c24)c3F)n1
In short, it runs like this: as §1

About 8,800 targets were measured; listed, in parts, are those with a hit and a random draw of the rest. About 0.5% of all pairs of compound and target were hits. Unmarked numbers belong to inactive results.

Sequence of UniProt Q6PJW8 (Q6PJW8 whole entry, looked up): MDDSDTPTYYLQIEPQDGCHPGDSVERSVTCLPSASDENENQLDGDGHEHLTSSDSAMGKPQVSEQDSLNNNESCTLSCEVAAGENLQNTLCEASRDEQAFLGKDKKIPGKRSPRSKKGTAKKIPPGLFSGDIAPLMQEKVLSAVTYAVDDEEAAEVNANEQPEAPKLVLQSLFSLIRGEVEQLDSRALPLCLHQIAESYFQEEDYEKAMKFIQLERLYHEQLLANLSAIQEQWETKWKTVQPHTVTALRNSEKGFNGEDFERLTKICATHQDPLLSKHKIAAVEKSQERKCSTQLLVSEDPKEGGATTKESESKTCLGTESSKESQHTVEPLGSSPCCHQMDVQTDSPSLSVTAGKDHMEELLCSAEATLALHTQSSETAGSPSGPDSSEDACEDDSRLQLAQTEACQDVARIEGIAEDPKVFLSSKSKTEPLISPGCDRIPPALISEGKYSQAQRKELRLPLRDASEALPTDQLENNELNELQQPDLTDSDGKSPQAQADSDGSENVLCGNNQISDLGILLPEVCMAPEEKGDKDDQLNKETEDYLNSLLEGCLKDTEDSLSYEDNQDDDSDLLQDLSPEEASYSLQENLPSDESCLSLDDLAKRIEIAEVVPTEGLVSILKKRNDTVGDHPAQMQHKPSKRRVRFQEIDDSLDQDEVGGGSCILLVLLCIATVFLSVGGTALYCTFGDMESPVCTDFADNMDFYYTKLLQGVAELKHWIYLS
Sequence of UniProt Q9NRF8 (Q9NRF8 whole entry, looked up): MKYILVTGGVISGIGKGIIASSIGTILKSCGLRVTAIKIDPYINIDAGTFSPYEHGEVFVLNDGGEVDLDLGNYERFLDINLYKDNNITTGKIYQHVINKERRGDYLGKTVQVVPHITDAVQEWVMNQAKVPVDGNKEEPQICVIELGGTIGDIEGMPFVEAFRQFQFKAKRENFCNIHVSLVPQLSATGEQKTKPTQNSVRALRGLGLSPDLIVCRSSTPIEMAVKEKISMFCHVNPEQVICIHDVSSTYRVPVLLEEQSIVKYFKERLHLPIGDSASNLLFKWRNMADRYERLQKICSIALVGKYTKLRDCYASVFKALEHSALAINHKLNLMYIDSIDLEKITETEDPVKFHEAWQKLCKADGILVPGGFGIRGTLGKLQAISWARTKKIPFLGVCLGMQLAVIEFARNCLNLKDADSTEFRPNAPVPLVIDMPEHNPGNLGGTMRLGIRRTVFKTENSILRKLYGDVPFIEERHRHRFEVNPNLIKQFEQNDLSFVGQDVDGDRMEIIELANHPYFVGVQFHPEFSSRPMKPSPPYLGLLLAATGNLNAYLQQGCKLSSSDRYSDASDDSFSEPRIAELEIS
Sequence of UniProt Q9Y2V7 (Q9Y2V7 whole entry, looked up): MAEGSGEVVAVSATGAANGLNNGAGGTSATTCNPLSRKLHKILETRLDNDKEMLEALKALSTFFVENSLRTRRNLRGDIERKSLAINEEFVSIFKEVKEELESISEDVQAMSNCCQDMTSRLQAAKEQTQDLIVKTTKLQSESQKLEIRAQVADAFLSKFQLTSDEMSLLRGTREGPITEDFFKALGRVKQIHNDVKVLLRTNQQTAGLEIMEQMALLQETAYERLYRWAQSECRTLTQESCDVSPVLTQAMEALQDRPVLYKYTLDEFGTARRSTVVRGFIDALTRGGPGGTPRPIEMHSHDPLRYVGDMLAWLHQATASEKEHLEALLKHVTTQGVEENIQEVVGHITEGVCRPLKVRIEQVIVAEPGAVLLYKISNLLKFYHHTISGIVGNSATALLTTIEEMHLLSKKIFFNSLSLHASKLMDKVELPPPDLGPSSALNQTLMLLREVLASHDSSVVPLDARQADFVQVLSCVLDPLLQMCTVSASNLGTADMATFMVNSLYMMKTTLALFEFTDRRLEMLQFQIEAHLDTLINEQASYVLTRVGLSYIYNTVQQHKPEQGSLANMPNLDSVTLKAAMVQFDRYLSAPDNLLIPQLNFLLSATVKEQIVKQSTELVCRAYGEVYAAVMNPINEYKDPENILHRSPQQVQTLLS
Sequence of UniProt P49674 (P49674 whole entry, looked up): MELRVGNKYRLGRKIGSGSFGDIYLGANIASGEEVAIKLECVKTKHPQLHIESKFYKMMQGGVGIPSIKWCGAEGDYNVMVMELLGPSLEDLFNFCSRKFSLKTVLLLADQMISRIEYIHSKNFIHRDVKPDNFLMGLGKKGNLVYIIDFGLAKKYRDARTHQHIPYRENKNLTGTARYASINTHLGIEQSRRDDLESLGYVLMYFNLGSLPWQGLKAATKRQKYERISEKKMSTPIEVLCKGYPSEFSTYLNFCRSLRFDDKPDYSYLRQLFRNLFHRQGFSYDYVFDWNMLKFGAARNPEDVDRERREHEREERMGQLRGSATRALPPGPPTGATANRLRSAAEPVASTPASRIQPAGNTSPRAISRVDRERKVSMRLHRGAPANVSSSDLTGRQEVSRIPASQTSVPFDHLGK
Sequence of UniProt P61024 (P61024 whole entry, looked up): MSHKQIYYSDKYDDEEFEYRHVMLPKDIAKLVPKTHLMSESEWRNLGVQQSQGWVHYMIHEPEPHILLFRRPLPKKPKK
Sequence of UniProt Q9UHI6 (Q9UHI6 whole entry, looked up): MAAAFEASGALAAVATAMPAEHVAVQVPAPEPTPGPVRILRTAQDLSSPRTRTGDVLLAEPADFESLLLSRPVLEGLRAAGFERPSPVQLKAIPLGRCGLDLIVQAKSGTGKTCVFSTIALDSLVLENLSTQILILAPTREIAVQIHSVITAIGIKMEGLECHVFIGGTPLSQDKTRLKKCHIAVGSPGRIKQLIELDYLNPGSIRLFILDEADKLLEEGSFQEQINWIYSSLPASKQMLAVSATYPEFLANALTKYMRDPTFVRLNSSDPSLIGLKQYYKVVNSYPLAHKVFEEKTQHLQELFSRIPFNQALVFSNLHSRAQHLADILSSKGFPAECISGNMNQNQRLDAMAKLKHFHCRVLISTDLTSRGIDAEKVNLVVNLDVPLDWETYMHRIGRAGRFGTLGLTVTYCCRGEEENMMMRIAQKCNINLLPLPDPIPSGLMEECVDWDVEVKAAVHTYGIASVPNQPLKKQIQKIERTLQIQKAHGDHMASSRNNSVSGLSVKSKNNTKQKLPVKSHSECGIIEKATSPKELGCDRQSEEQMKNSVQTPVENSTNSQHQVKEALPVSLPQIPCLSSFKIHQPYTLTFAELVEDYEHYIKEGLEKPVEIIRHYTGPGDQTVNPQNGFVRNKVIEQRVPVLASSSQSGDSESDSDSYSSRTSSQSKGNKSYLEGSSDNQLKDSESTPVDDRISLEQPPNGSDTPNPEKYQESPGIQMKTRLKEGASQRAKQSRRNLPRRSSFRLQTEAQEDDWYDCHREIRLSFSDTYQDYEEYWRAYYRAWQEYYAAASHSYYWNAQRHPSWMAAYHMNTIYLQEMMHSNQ
Sequence of UniProt P50570 (P50570 whole entry, looked up): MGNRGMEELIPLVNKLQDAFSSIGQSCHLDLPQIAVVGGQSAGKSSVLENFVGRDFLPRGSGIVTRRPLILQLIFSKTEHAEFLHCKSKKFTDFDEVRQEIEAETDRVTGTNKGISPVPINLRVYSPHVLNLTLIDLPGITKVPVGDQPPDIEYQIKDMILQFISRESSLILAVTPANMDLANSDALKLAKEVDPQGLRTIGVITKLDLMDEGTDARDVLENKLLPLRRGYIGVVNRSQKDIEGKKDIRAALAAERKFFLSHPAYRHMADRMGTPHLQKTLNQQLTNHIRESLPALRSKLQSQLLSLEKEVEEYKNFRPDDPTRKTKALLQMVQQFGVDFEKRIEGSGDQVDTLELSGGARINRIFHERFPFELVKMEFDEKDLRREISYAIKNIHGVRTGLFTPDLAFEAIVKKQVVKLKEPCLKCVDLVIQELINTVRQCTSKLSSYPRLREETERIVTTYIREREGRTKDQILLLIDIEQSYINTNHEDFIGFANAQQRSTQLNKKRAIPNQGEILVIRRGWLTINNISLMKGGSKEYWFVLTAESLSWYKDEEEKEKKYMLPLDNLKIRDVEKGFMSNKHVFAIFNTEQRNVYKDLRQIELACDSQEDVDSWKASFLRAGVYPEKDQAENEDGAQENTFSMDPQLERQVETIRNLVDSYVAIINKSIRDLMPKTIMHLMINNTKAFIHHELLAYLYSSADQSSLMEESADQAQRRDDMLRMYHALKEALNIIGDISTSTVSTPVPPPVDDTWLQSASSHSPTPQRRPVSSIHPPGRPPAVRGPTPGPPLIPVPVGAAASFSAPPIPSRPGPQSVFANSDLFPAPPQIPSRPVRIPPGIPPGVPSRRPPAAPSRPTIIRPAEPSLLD
Sequence of UniProt Q99828 (Q99828 whole entry, looked up): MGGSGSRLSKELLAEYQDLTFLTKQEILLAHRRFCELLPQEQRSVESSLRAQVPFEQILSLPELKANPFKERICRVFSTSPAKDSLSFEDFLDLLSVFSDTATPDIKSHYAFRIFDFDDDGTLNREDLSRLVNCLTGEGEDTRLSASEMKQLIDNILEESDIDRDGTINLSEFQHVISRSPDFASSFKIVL
Sequence of UniProt Q14019 (Q14019 whole entry, looked up): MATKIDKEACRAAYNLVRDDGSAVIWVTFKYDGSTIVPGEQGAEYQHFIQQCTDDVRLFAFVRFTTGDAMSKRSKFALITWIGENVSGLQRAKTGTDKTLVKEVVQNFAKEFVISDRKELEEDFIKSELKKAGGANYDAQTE
Sequence of UniProt Q92466 (Q92466 whole entry, looked up): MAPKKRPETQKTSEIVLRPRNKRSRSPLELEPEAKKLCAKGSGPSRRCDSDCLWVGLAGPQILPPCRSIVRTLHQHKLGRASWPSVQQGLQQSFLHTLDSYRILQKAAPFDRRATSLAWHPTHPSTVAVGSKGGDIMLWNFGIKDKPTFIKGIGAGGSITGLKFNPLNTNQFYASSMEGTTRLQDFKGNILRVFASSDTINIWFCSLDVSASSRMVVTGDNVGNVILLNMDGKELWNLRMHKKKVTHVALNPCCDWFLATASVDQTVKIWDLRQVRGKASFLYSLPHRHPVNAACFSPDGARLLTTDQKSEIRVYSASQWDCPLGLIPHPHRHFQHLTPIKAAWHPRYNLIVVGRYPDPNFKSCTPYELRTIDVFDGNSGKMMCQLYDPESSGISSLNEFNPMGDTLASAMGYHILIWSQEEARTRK

As for DMXL1 (UniProt Q9Y485), the log2 fold change was -0.003 in test [1]; -0.014 in [2]; -0.021 in test [3]; 0.001 in test [4]; 0.007 in test [5]; -0.028 in test [6]. The log2 fold change in test [7] is 0.002; in test [8], 0.039; in [9], -0.01; in test [10], 0.026.

With DDA1 (UniProt Q9BW61), the log2 fold change in test [1] is 0.011; in test [2] it was -0.025; in test [3], 0.025; in [4] it was -0.013; in test [5], -0.013; in [6], -0.019. Also, the log2 fold change in test [7] was -0.037; in [8], 0.013; in test [9] it was 0.011; in [10], -0.062.

Turning to DNM2 (UniProt P50570), the log2 fold change is -0.003 in [1]; 0.022 in test [2]; -0.013 in [3]; 0.021 in [4]; -0.007 in test [5]; -0.076 in test [6]. Moreover, the log2 fold change in test [7] was 0.001; in test [8] it was 0.033; in test [9], -0.011; in test [10] it was 0.035.

In the case of CTPS2 (UniProt Q9NRF8), the log2 fold change in test [1] is -0.025; in test [2], -0.018; in [3], -0.004; in test [4], -0.032; in test [5] it was 0.016; in [6] it was -0.002. The log2 fold change in [7] is 0.009; in test [8], 0.021; in [9], 0.077; in test [10], 0.003.

For CKS1B (UniProt P61024), the log2 fold change in [1] is 0.039; in [2] it was 0.002; in test [3] it was 0.094; in test [4], 0.302 (active); in test [5], -0.045; in test [6], -0.183. Also, the log2 fold change was 0.047 in test [7], 0.023 in test [8], 0.068 in test [9] and -0.324 (active) in test [10].

In the case of CORO7 isoform 3 (UniProt P57737), the log2 fold change is 0.009 in test [1]; -0.016 in test [2]; -0.063 in test [3]; 0.06 in test [4]; 0.004 in test [5]; -0.119 in test [6]. The log2 fold change was 0.005 in test [7], 0.013 in test [8], 0.001 in test [9] and -0.067 in test [10].

Turning to DPM1 (UniProt O60762), the log2 fold change in [1] was -0.003; in test [2], 0.009; in [3], 0.009; in test [4], 0.028; in test [5], -0.018; in test [6], -0.097. The log2 fold change is -0.014 in [7], -0.046 in [8], -0.061 in [9] and 0.061 in test [10].

Regarding CNST (UniProt Q6PJW8), the log2 fold change in test [1] was 0.005; in test [2], 0; in test [3] it was 0.031; in test [4], -0.022; in [5] it was -0.007; in test [6], 0.033. For the same target, the log2 fold change in [7] is 0.019; in test [8] it was 0.005; in [9] it was 0.033; in test [10], 0.025.

Take CSNK1E (UniProt P49674): the log2 fold change is -0.026 in test [1]; 0.103 in test [2]; 0.004 in [3]; 0.135 in [4]; -0.016 in test [5]; -0.134 in test [6]. The log2 fold change in [7] is -0.065; in test [8] it was 0.003; in test [9] it was -0.024; in test [10], -0.061.

DDX20 (UniProt Q9UHI6): the log2 fold change in [1] is -0.041; in test [2], 0.024; in test [3], -0.088; in test [4], 0.029; in test [5] it was 0.008; in test [6], -0.137. The log2 fold change is -0.065 in [7], 0.015 in [8], -0.016 in [9] and 0.054 in test [10].

COG6 (UniProt Q9Y2V7): the log2 fold change in test [1] is 0.012; in test [2] it was -0.019; in test [3] it was -0.104; in test [4], -0.137; in test [5], 0.014; in test [6], -0.115. Besides, the log2 fold change in test [7] was -0.011; in test [8] it was 0.037; in test [9] it was -0.071; in [10] it was 0.142.

On to CIB1 (UniProt Q99828), for which the log2 fold change in [1] is -0.073; in test [2], 0.047; in [3], -0.046; in test [4], 0.023; in [5] it was -0.006; in test [6], -0.008. Also, the log2 fold change was 0.06 in test [7], 0.051 in test [8], 0.115 in [9] and 0.059 in test [10].

Regarding DDB2 (UniProt Q92466), the log2 fold change was -0.03 in [1]; -0.025 in test [2]; -0.025 in test [3]; -0.01 in [4]; 0.014 in test [5]; 0.046 in test [6]. The log2 fold change in [7] was -0.026; in [8], 0.05; in test [9], 0.023; in test [10], 0.008.

Take COTL1 (UniProt Q14019): the log2 fold change was 0.007 in [1]; 0.016 in [2]; 0.045 in test [3]; 0.245 in [4]; -0.009 in [5]; -0.062 in test [6]. The log2 fold change is 0.024 in [7], -0.044 in test [8], 0.102 in test [9] and -0.122 in test [10].
